Only a selection was taken, and hits are over-represented in it overall.
Shiga inhibitor: inhibitors of Shiga toxin in Vero cells. 9.2% of 290,000 active. inhibition, % at 38.7 µM. Vero cells, Shiga toxin protein synthesis inhibition reporter; in the data active means inhibition mostly above about 28%, no sharp cut-off; inactive means mostly below about 43%
LmPK inhibitor: blocks Leishmania mexicana pyruvate kinase activity. Q27686. purified LmPK, Kinase-Glo ATP luminescence, 1 h. Potency, µM (titrated, usually from 57.5 µM), most hits filed as inhibitors. 0.37% of 290,000 active
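qHTS format; LmPK 0.1 nM; substrates PEP 0.5 mM and ADP 0.1 mM. One-hour room-temperature incubation, then coupled luciferase luminescence; 0.5 nM enzyme wells mark activation.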
RE007 growth inh: less growth of the S. pombe RE007 Vpr strain. S. pombe RE007 Vpr strain, BacTiter-Glo ATP luminescence, 24 h. 0.21% of 360,000 active. Potency, µM (titrated, usually from 92.2 µM), actives largely listed as inhibitors. AID 651644; active means well fitted falling curve with a large enough effect; inconclusive means small, poorly fitted or top-dose-only effect; inactive means no such curve, though single readings can be large or run the other way; further: nearly all actives have a fitted effect of over 50% in size
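Fission yeast RE007 carrying one integrated HIV-1 vpr copy, seeded at OD 0.01 in PMG+AL medium with 23 nL pinned compound. Grown 24 h at 30 degrees; viability read by BacTiter-Glo luminescence after 5 min.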
Cycloheximide cs: counter-screen hit for Shiga toxin inhibitors, cycloheximide | AID 2314 | cell reporter, cycloheximide protein synthesis inhibition counterscreen | max response, % | 12% of 300,000 active; in the data active means max response mostly above about 13%, no sharp cut-off; inactive means mostly below about 14%; further: read at 38.3 µM for the half of the compounds with a filed dose
Tb PYK inh: T. brucei pyruvate kinase inhibition; Q57TT1; TbPYK enzyme, Kinase-Glo Plus ATP luminescence, 45 min; Potency, µM (series often up to 76.8 µM), hits mostly inhibitors; 0.12% of 410,000 active; AID 624173; further: nearly all actives have a fitted effect of over 50% in size
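Luminescence from Kinase-Glo Plus, added after a 45-minute room-temperature reaction, served as the end-point read-out. The enzyme and substrate were preincubated with compound before ADP (130 uM final) initiated turnover. Concentration-effect curves came from normalized qHTS data.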
FBPA Giardia inh: inhibitors of Giardia lamblia fructose-1,6-bisphosphate aldolase | A8B2U2 | purified Giardia FBPA | Potency, µM (titrated, usually from 59.6 µM), most hits filed as inhibitors | 0.71% of 290,000 active; further: nearly all actives have a fitted effect of over 55% in size
Target sequence (A8B2U2 whole entry, looked up): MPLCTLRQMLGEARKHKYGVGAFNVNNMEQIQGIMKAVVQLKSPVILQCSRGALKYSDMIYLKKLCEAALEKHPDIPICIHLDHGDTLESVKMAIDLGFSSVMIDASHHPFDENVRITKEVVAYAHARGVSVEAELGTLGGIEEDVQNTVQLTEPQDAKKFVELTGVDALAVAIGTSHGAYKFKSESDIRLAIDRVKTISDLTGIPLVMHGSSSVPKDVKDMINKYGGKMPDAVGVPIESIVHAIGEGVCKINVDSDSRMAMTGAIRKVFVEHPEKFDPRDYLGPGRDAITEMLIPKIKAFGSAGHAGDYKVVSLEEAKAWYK
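Giardia FBPA (40 nM reagent) was preincubated 10 min at RT with compound (up to 57.5 uM final), then substrate plus GAPDH/TPI/NAD/arsenate coupling system with diaphorase/resazurin was added; resorufin fluorescence (525/598 nm) was read after 20 min.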
A number is an active result; - = inactive; ? = inconclusive; . = not tested or not shown; + = active, no number; [ ] = another dose, or the depositor's remark. Unless noted, the call rests on the fitted dose curve; in most records, active means well fitted curve in the direction sought with a large enough effect; inconclusive means small, poorly fitted or top-dose-only effect, or another doubt; inactive means no such curve, though single readings can be large; an effect the other way counts as inactive or inconclusive.

SMILES	Shiga inhibitor	LmPK inhibitor	RE007 growth inh	Cycloheximide cs	Tb PYK inh	FBPA Giardia inh
CC(=O)Nc1nc2c(F)cccc2s1	.	.	-	.	-	.
CCc1nc2cc(Cl)c(Cl)cc2nc1CC	-	-	-	-	-	-
Cc1ccsc1C(=O)OCc1nc2ccccc2c(=O)[nH]1	61.1	-	-	58.3	-	-
Cn1c(SCC(=O)NCCN2C(=O)CSC2=O)nnc1-c1ccccc1	-	-	-	-	-	-
CCOC(=O)c1ccc(NC(=O)C2Cc3ccccc3C(=O)O2)cc1 (stereo not given)	.	.	.	.	-	.
CCC(Oc1ccccc1)C(=O)Nc1ccc(OCc2cc(=O)n3ccc(C)cc3n2)cc1 (stereo not given)	.	.	.	.	-	.
COC(=O)c1ccc2c(c1)SC1=C(CCCC1=O)N2	+	-	-	21	-	-
CC(C)OC(=O)CC12CN3CC(CC(=O)OC(C)C)(CN(C1)C(=O)c1ccccc1C3=O)C2=O	-	-	-	-	-	-
Clc1ccc2oc(-c3ccccc3)nc2c1	107	-	-	46	-	-
Cc1cc(Nc2ccccc2)n(-c2ccccc2)n1	-	-	-	-	-	-
NCC(=O)N[C@@H](CCCN=C(N)N)C(=O)NCC(=O)N[C@@H](CC(=O)O)C(=O)N[C@@H](CO)C(=O)O	-	.	.	-	.	-
CC(O)(c1cccc(F)c1)c1nc(-c2cccc(C(F)(F)F)c2)cs1 (stereo not given)	.	.	35µM	.	-	.
CC(C)(C)OC(=O)NCCCCC1=CC2=CC(=O)C(C)(OC(=O)CCc3ccccc3)C(=O)C2=CO1 (stereo not given)	.	.	.	.	.	-
COc1ccc(-n2ccn(CC(=O)NCCc3ccccc3)c(=O)c2=O)cc1OC	.	.	.	.	-	.
COc1ccccc1-c1nnc(C2CCN(C(=O)c3cccc(Cl)c3)CC2)o1	.	.	.	.	-	.
COC(=O)C(CCSC)NC(=O)c1cc2c(n(-c3ccccc3)c1=O)CCCC2=O (stereo not given)	-	-	-	16	-	-
O=c1nc2n(c3ccccc13)Cc1ccccc1-2	-	-	.	-	.	-
CC(=O)c1cnc2c(-c3ccccc3)cnn2c1C	-	-	-	18	-	-
O=C(/C(=C/O)N=Nc1ccccc1)c1cccs1	-	-	?	39	-	-
Cc1ccc(C(=O)N/N=C/c2cn(Cc3ccccc3)c3ccccc23)cn1	-	-	-	20.4	-	-
CCN(CC)S(=O)(=O)c1ccc2c(c1)N(CC(=O)Nc1ccc(F)cc1F)C(=O)C1CCCN21 (stereo not given)	.	.	.	.	-	.
O=C(c1ccc(Br)cc1)c1coc2ccc(O)cc12	.	.	-	.	-	.
COc1cc(C(=O)NC(=S)Nc2ccc3c(c2)OCO3)cc(OC)c1OC	-	-	-	-	-	-
CSc1nnc(-c2ccccc2Cl)o1	88	-	-	29	-	-
O=C(N/N=C/c1cn(-c2ccccc2)nc1-c1ccc(F)cc1)c1ccc(Br)o1	-	-	-	-	-	-
SMILES	Shiga inhibitor	LmPK inhibitor	RE007 growth inh	Cycloheximide cs	Tb PYK inh	FBPA Giardia inh
CCN(Cc1ccccc1)C(=O)C1CCN(C(=O)Nc2ccccc2)CC1	-	-	-	-	-	.
Cc1ccc(CCSc2ccc(F)cc2)cn1	64.2	-	-	14.8	-	-
COc1cc(OC)c(NC(=O)c2csc(C)c2)cc1Cl	-	-	-	-	-	-
CNC(CC(=O)O)C(=O)O (stereo not given)	.	.	.	.	.	-
O=C1CC(SCc2nc3ccccc3[nH]2)C(=O)N1c1cccc(Cl)c1 (stereo not given)	-	-	28.2µM	-	-	-
CC(=O)NC1=NC(=O)/C(=C/c2cn(C(C)=O)nc2-c2ccccc2)S1	-	-	-	-	7.1µM	-
COc1ccc(CNC(=S)Nc2cccc(C)c2)cc1	-	-	-	-	-	-
Cc1cc(N2CCCCC2)n2ncc(-c3ccc(Cl)cc3)c2n1	-	-	-	29	-	-
CCOC(=O)Cc1c(C)nc2c(-c3ccccc3)cnn2c1C	-	-	-	36	-	-
Cc1cc(C)nc(SC/C=C/c2ccccc2)n1	.	-	-	23.2	-	-
COc1cc(OC)c(NC(=O)c2cccc(F)c2)cc1Cl	-	-	-	-	-	-
COc1ccc(NC(=O)c2coc3ccccc23)cc1OC	71	-	-	20	-	-
O=C(Nc1cccc(OC(F)(F)F)c1)c1ccc(Br)o1	-	-	?	40	-	-
Cc1ccc2c(c1)-c1cc(C)nn1C(c1cc(Br)ccc1O)N2 (stereo not given)	.	.	.	.	-	.
Cc1c(-c2nc(-c3cccnc3)no2)cccc1[N+](=O)[O-]	-	-	-	24	-	-
COC(=O)CSc1nc(NC(C)(C)C)nc(N(C)C)n1	-	-	-	33	-	-
O=C(c1cc2c(=O)oc3ccccc3c2s1)N1CCN(c2ccccc2)CC1	.	.	.	.	-	.
Cn1cnnc1SCC(=O)Nc1ccc2nc(SCc3cccc4ccccc34)sc2c1	-	-	-	-	-	-
COc1cc([N+](=O)[O-])ccc1NC(=O)CC1SC(=Nc2ccc(F)cc2)N(CCC2=CCCCC2)C1=O (stereo not given)	-	-	-	-	-	-
C=C[C@@H](c1ccccc1)[C@](C)(O)C(=O)O	.	.	-	.	.	.
COC(=O)c1ccc(NC(=O)C2CC(=O)N(c3cc(C)ccc3C)C2)cc1 (stereo not given)	-	-	-	-	-	-
CC1=CC(=O)C=C(C)C1=NOC(=O)/C=C\c1ccccc1	-	-	-	-	-	?
COc1ccc(Nc2ncc(C(=O)Nc3ccc(F)cc3F)c3ccccc23)cc1	.	.	.	.	-	.
CC(=O)Nc1ccc(-c2nc3ccc(Cl)cc3[nH]2)cc1	.	.	.	.	.	-
COc1ccc(/C=C(\CC(=O)O)c2nc3ccccc3o2)cc1	108	-	-	39	-	-
SMILES	Shiga inhibitor	LmPK inhibitor	RE007 growth inh	Cycloheximide cs	Tb PYK inh	FBPA Giardia inh
Cc1nc(Nc2nc3ccccc3o2)nc(C)c1C	-	18µM	-	-	?	-
Nc1nncn1C(=O)CCc1ccccc1	-	-	-	9.3	-	-
CCC[C@H]1C[C@H](C(=O)NC(C(C)Cl)C2O[C@@H](SC)C(OP(=O)(O)O)[C@@H](O)[C@@H]2O)N(C)C1 (stereo not given in full)	-	.	.	-	-	-
CCN(CC)CCC(C)OC(c1ccccc1)c1ccccc1 (stereo not given)	53	-	-	22	-	-
CCc1ccccc1NC(=O)CCC(=O)c1cccs1	-	-	-	-	-	.
CCOc1ccc(CC(=O)Nc2ccc3nc(N4CCCCC4)cc(C)c3c2)cc1OCC	.	.	.	.	-	.
O=C(O)Cc1ccc2oc(-c3cccnc3)nc2c1	-	-	-	-	-	-
CCOC(=O)CCCN1C(=O)CCn2nc(-c3cn(C)c4ccccc34)cc21	.	.	.	.	-	.
COc1ccc(C(=O)NC(=S)NCc2ccco2)cc1	44	-	-	22	-	-
